MOR-DOR inv ag – mu-delta opioid heterodimer inverse agonism. P35372+P41143. cell-based MOR-DOR heterodimer luminescence. inhibition, % at 9.3 µM. 340,000 tested, 0.21% active. AID 504357; in the data active = inhibition above about 22%, passing the limit was not always enough;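 note: 0% = cells with DMSO and 100% = wells without cells with DMSO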
HTR5A inv ag – inverse agonist of human HTR5A in OPRM1-OPRD1 counter-screen | P47898 | HTR5A cell line, luminescence, inverse agonism | inhibition, % at 9.3 µM | 340,000 tested, 0.083% active; in the data active = inhibition mostly above about 23%, no sharp cut-off; inactive = mostly below about 18%;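 note: 0% = cells with DMSO and 100% = no-cell wells with DMSO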
HTR5A ag – activates human HTR5A in OPRM1-OPRD1 agonist counter-screen | HTR5A agonist assay, luminescence, cell-based | activation, % at 9.3 µM | 340,000 tested, 0.61% active | AID 504692; in the data active = activation mostly above about 9.5%, no sharp cut-off; inactive = mostly below about 7.6%;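 note: 0% = cells with vehicle only and 100% = reference agonist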
MOR-DOR ag – OPRM1-OPRD1 heterodimerization agonism; P35372+P41143; cells, luminescence; activation, % at 9.3 µM; 340,000 tested, 0.3% active; in the data active = activation above about 18%;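 note: 0% = vehicle-treated cells and 100% = reference agonist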
An asterisk follows results filed as active; i = inactive. A selection: hits, their analogues and other compounds. The true share with any hit is near 1.1%.

SMILES | MOR-DOR inv ag | HTR5A inv ag | HTR5A ag | MOR-DOR ag
COc1ccccc1CCc1nnc(CCC(=O)NC(C)Cc2ccsc2)o1 (stereo not given) | -11 | -28 | 9.9* | 2
C[C@@]12CCC=C[C@H]1[C@H](c1ccc(C(F)(F)F)cc1)N(Cc1ccccc1)C2=O | -7 | -2 | 13* | 1
O=C(CCNC(=O)c1ccc(Br)cc1)NNC(=O)c1ccccc1 | 12 | -10 | 3 | -2
O=C(NCc1nnc(SCC(=O)N2CCN(c3ccccc3)CC2)o1)c1ccccc1 | 10 | 3 | 4 | -2
CCCOc1ccc(C(=O)NC(=S)NNC(=O)c2c(-c3ccccc3)noc2C)cc1 | 46* | 44* | -12 | -9
Cc1ccc(CNC(=S)Nc2ccc(NS(=O)(=O)c3ccc(C)cc3)cc2)cc1 | -21 | 11 | 11* | 4
O=C(CCN1C(=O)c2ccccc2S1(=O)=O)Nc1cccc(F)c1 | 6 | 4 | -2 | -1
CCOC(=O)C1=C(COC(=O)/C=C/c2ccc(OC)cc2)NC(=O)NC1C (stereo not given) | 18 | -6 | 2 | -4
COc1cc(OC)c(OC)cc1/C=N/n1c(COc2ccccc2)n[nH]c1=S | 13 | -16 | 4 | -3
COc1cc(NC(=O)CN2C(=O)COc3ccc(S(=O)(=O)N4CCCC4)cc32)cc(OC)c1 | 14 | -8 | -2 | -3
Cc1ccc(-c2noc(CCC(=O)NCc3ccccc3CN3CCOCC3)n2)cc1 | -8 | 15 | 14* | 2
COc1cccc(NC(=O)CSCC(=O)O)c1 | 9 | -31 | 14* | -2
COc1cc(C(C(=O)NC2CCCC2)N(C(=O)Cc2cccs2)C2CC2)cc(OC)c1OC (stereo not given) | 9 | -9 | 3 | -2
COc1cc(/C(C)=N/NC(=O)c2ccc(CSc3nncn3C)cc2)cc(OC)c1OC | -11 | -28 | 10* | 2
Cc1ccc(CNCC(=O)Nc2ccc(C)cc2Br)cc1 | -10 | 13 | 12* | 2
COC(=O)c1cn(NC(=O)c2cccc(N(C)C)c2)c(=O)c2ccccc12 | -4 | -5 | 9.2* | 1
O=S(=O)(NN=C1CCCCCC1)c1ccc(Cl)cc1 | 17 | -30 | 3 | -3
N#CNC(=Nc1ccccc1)SCc1ccc(C(=O)O)cc1 | 6 | -6 | 2 | -1
COc1ccc(NC(=O)CSc2nncn2N)c(OC)c1 | 4 | -17 | 1 | -1
CC1=C/C(=N\OS(=O)(=O)c2ccccc2)C(C(C)C)=CC1=O | i | -17 | 20* | 186*
O=C(NCCc1c[nH]c2ccccc12)C(F)(F)F | 11 | -73 | 14* | -2
O=S(=O)(CCc1ccncc1)c1ccc(Cl)cc1 | -14 | 13 | 2 | 2
CCOc1ccc(S(=O)(=O)NCCC(=O)NCC2(N3CCCCC3)CCCCC2)cc1 | 13 | -9 | 4 | -2
O=C(CNC(=O)c1ccco1)NCC(=O)OCC(=O)c1ccc(Cl)c([N+](=O)[O-])c1 | 94* | 43* | -10 | -18
CCc1csc(CNC(=O)C2CCC(=O)N(Cc3cccc(F)c3)C2)n1 (stereo not given) | 12 | -6 | -2 | -2
SMILES | MOR-DOR inv ag | HTR5A inv ag | HTR5A ag | MOR-DOR ag
Cc1cc(OC(=O)c2cccc(Cl)c2)c([N+](=O)[O-])c(=O)[nH]1 | 7 | 4 | 5 | -1
CCOc1cccc2sc(N(CCCN(C)C)C(=O)c3ccc(S(=O)(=O)N(CC)Cc4ccccc4)cc3)nc12 | -14 | 0 | 6 | 3
Cc1ccccc1-c1nc(CN2CCC(C(=O)NC3CC3)CC2)c(C)o1 | 0 | -2 | -1 | 0
Cc1cc(NC(=O)CSc2nnc(-c3c[nH]c4ccccc34)n2-c2ccc(Cl)cc2)no1 | -112 | -28 | 13* | 21*
CCOc1ccc(C(C)=O)cc1CN1C(=O)NC(C)(C2CC2)C1=O (stereo not given) | 9 | 7 | -2 | -2
CCN(CC)c1nc(Nc2ccc([N+](=O)[O-])cc2)nc(N(CC)CC)n1 | 4 | -2 | 0 | -1
CCc1ccc2c(c1)C(=O)c1ccccc1C2=O | -39 | -12 | 4 | 5
COc1ccccc1CCC(=O)OCC(=O)Nc1c(C)nn(-c2ccccc2)c1C | -2 | 3 | -1 | 0
COc1ccccc1CC(=O)N1CCN(S(=O)(=O)c2ccccc2)CC1 | 5 | 21 | 13* | -1
COc1cccc(OCc2cc(C3Nc4ccccc4C(=O)N3Cc3ccco3)ccc2OC)c1 (stereo not given) | 10 | -1 | 1 | -2
COc1ccc(CNC(=O)C(=O)NCC2OCCCN2S(=O)(=O)c2cccs2)cc1 (stereo not given) | 15 | -13 | 2 | -3
Cc1sc(NC(=O)CCS(=O)(=O)c2ccccc2)c(C#N)c1C | 5 | -4 | 0 | -1
Cc1cc(-n2c(SCC(=O)NCc3cccs3)nc3n[nH]c(C)c3c2=N)ccc1Cl | -12 | -23 | 12* | 2
CC(C)(C)c1ccc(S(=O)(=O)NNC(=O)c2cc3ccccc3[nH]2)cc1 | -73 | -48 | 13* | 15
CCCCN(C)CCN1C(=O)C2C(C(=O)Nc3ccc(C)cc3)C3C=CC2(O3)C1C(=O)NC1CCCCC1 (stereo not given) | -18 | 0 | 0 | 2
C=CCN(CC=C)Cc1c(O)ccc2c1oc(=O)c1ccccc12 | 45* | 32 | -8 | -8
O=C(NC(Cc1ccccc1)C(=O)NC1CC1)OCc1ccccc1 (stereo not given) | -7 | 27 | 12* | 1
COc1ccc(/C=N/NC(=O)C(C)Sc2ccccn2)cc1[N+](=O)[O-] (stereo not given) | 16 | 22 | 11* | -3
O=C1c2[nH]nc(-c3ccccc3O)c2C(c2cccc(Cl)c2)N1Cc1ccco1 (stereo not given) | -65 | -37 | 14* | 14
Cc1cccc(Cl)c1NC(=S)NN | 8 | 9 | 13* | -2
COc1ccccc1NCC(=O)N/N=C(\C)c1cccs1 | -17 | -36 | 14* | 3
O=C(CSc1nc(-c2ccccc2)cs1)Nc1nccs1 | -70 | -27 | 11* | 13
Nc1ccc2c(c1Cl)C(=O)c1ccc(N)c(Cl)c1C2=O | 16 | 14 | -4 | -3
COc1ccc(C(C(=O)NC2CCCCC2)N(C(=O)CCl)c2ccc(Cl)cc2)cc1 (stereo not given) | -479 | -106 | 66* | 89*
CCOc1cc(C(=O)N/N=C/c2ccsc2)cc(OCC)c1OCC | 12 | 1 | 14* | -2
Fc1ccccc1N=C1NN=C(c2ccccc2)CS1 | 14 | -52 | 11* | -3
O=C(CSc1n[nH]c(-c2cccs2)n1)N1CCN(S(=O)(=O)c2ccc3ccccc3c2)CC1 | -23 | 11 | 9.8* | 4
CC(C)(C)C1CCc2sc(C(=O)NNC(=O)CCl)cc2C1 (stereo not given) | -197 | -163 | 57* | 38*
COC(=O)c1ccc(NC(=O)COc2ccc(C3C(C#N)=C(N)Oc4c3ccc3ccccc43)cc2OC)cc1 (stereo not given) | -6 | -31 | 14* | 1
Cc1ccc([N+](=O)[O-])cc1S(=O)(=O)Nc1ccc(C(=O)N2CCN(C(=O)c3ccco3)CC2)cc1 | 3 | 8 | -2 | -1

Assay outcomes as filed in PubChem BioAssay.
